Experimental findings from PubChem BioAssay (NCATS) are described below.

Test [1] can be described thus: Primary qHTS for Huh7 cytotoxicity: counterscreen for inhibitors of MERS-S pseudotyped particle cell entry (AID 1479147). The following applies: outcome: dose series up to 57.1 µM unless noted.
Test [2] is described as follows: Primary qHTS for inhibitors of MERS-S pseudo-typed particle cell entry (AID 1479149). Further: nearly all actives have a fitted effect of over 60% in size. Further: potency means the concentration at half of the fitted maximal effect. On activity change, negative = inhibition: on the % scale 0 is the no-effect control and ±100 the full control effect. The following applies: outcome: dose series up to 57.1 µM unless noted.
Test [3] is described as follows: Cytotoxicity counterscreen for inhibitors of SARS-CoV-2 cell entry (AID 1645845). Further: nearly all actives have a fitted effect of over 50% in size. The conditions noted are these: outcome: dose series up to 57.1 µM unless noted. The gist of the method:
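48 h compound treatment (after 1 h preincubation), HEK293-ACE2 cells, 37 C/5% CO2; ATP luminescence endpoint; normalized to cell wells and media blanks.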

Test [4] is described as follows: Primary qHTS to identify inhibitors of SARS-CoV-2 cell entry (AID 1645846). Further: nearly all actives have a fitted effect of over 45% in size. Further: potency means the concentration at half of the fitted maximal effect. The conditions noted are these: SARS-CoV-2 pseudovirus cell entry assay, luminescence. The gist of the method: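 HEK293 cells stably expressing human ACE2, pre-treated 1 h with compound, then infected with MLV particles pseudotyped with Wuhan-Hu-1 spike (C-terminal 19-aa truncation). Luciferase luminescence after 48 h at 37 °C, normalised to spike PP and bald PP.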

Test [5] can be described thus: Primary qHTS for Vero E6 cytotoxicity: counterscreen for inhibitors of SARS-S pseudo-typed particle cell entry (AID 1479150). The following applies: outcome: dose series up to 57.1 µM unless noted.
Test [6] in a line: KB-8-5-11 P-gp reporter qHTS against the NCATS DSHEA and TCM libraries (AID 1919977; active means well fitted curve in the direction sought with a large enough effect; an effect the other way counts as inactive or inconclusive; further: 0% is about no effect). Put shortly: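 P-gp-overexpressing KB-8-5-11 cells were screened in colchicine-free medium at 500 cells/well, as a titration series. Cells were exposed for 72 h at 37C. Viability was read by CellTiter-Glo luminescence after 30 min at room temperature.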
Test [7] can be described thus: Confirmatory qHTS for VERO E6 Cytotoxicity Assay: Counterscreen for SARS-CoV-2 CPE Assay (AID 1508605). Further: on the % scale 0 is the no-effect control and ±100 the full control effect; nearly all actives have a fitted effect of over 60% in size.
Test [8] addresses Peroxisome proliferator-activated receptor delta (Homo sapiens) (UniProt Q03181). Nature of the test: qHTS assay for small molecule agonists of peroxisome proliferator-activated receptor delta signaling (AID 588534).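 Further: 0% = DMSO basal wells and 100% = positive control agonist at 10 µM.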 The gist of the method:
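Cells carrying a PPAR-delta beta-lactamase reporter were treated with compounds for 18 h at 37 °C in agonist mode. CCF4 fluorescence was read after 2 h; EC50 and efficacy from Hill fits.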

Test [9] addresses Cytochrome P450 2C9 (Homo sapiens) (UniProt P11712). As to the kind of experiment: qHTS Assay for Inhibitors and Substrates of Cytochrome P450 2C9 (AID 883; active means well fitted curve in the direction sought with a large enough effect; an effect the other way counts as inactive or inconclusive; further: on the % scale 0 is the no-effect control and ±100 the full control effect; nearly all actives have a fitted effect of over 60% in size). Put shortly:
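Luminescent read-out of deoxyluciferin hydroxylation, normalized to 57uM sulphaphenazole (AC100). Reaction: 10nM enzyme, 100uM Luciferin-H (equal to KM), 25mM KPO4, 10 min compound preincubation, then 60 min with NADPH regeneration, both at 37C.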

The target of test [10] is Cytochrome P450 2C19 (Homo sapiens) (UniProt P33261). Nature of the test: qHTS Assay for Inhibitors and Substrates of Cytochrome P450 2C19 (AID 899; active means well fitted curve in the direction sought with a large enough effect; an effect the other way counts as inactive or inconclusive; further: on the % scale 0 is the no-effect control and ±100 the full control effect; nearly all actives have a fitted effect of over 60% in size). Put shortly:
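Luminescence readout of luciferin formed from 10uM Luciferin-H EGE (KM level) by 5 nM CYP2C19 in 50mM KPO4. 60 min NADPH-driven reaction at 37C after 10 min compound preincubation; data scaled to 57uM ketoconazole inhibition.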

A short description of test [11]: qHTS Assay for Identifying Gametocytocidal Compounds (AID 743244; active means well fitted curve in the direction sought with a large enough effect; an effect the other way counts as inactive or inconclusive; further: potency means the concentration at half of the fitted maximal effect). The conditions noted are these: P. falciparum 3D7 stage III-V gametocytes, alamarBlue, 72 h. Put shortly:
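Compounds are pinned into medium, gametocytes (stage III–V, 3D7, 20,000 cells/well) added, and plates held 72 h at 37 °C in 5% CO2. AlamarBlue follows for 24 h before fluorescence reading.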

Test [12] can be described thus: Confirmatory qHTS to identify inhibitors of SARS-CoV-2 cell entry (AID 1645844). Further: potency means the concentration at half of the fitted maximal effect; nearly all actives have a fitted effect of over 45% in size. Put shortly: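 Luminescence from a luciferase reporter, read 48 hr after pseudotyped-particle addition, gives entry signal, normalised to spike-bearing PP wells and bald PP lacking fusion protein wells. Cells are Expi293F stably expressing human ACE2, compound-pretreated 1 hr.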
Test [13] is described as follows: Confirmatory qHTS for activators (rescue) of SARS-CoV-2 Cytopathic Effect (CPE) (AID 1508606). Further: potency means the concentration at half of the fitted maximal effect; nearly all actives have a fitted effect of over 70% in size.
Test [14] concerns the target Glutathione peroxidase 1 (Homo sapiens) (UniProt P07203). Nature of the test: Primary qHTS Assay for Inhibitors of Recombinant Selenoprotein Glutathione Peroxidase 1 (GPX1) (AID 1845191; active means well fitted curve in the direction sought with a large enough effect; an effect the other way counts as inactive or inconclusive; further: nearly all actives have a fitted effect of over 65% in size; on activity, negative = inhibition: on the % scale 0 is the no-effect control and ±100 the full control effect). The gist of the method:
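10 nM GPX1 + cpd, 30 min RT; start w/ 1 mM GSH, 0.5 mM cumene hydroperoxide, 0.5 mM NADPH, 100 nM GR, 0.01% BSA; buffer 50 mM Tris-HCl pH 7.5, 2 mM EDTA, 150 mM NaCl; Fl 340/450, 0 & 15 min.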

Test [15] deals with Phospholipid hydroperoxide glutathione peroxidase GPX4 (Homo sapiens) (UniProt P36969). As to the kind of experiment: Primary qHTS Assay for Inhibitors of Recombinant Selenoprotein Glutathione Peroxidase 4 (GPX4) (AID 1845192; active means well fitted curve in the direction sought with a large enough effect; an effect the other way counts as inactive or inconclusive; further: nearly all actives have a fitted effect of over 65% in size; on activity change, negative = inhibition: on the % scale 0 is the no-effect control and ±100 the full control effect). The gist of the method: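 NADPH consumption, followed by fluorescence at 340/450 nm between 0 and 15 min, reports GPX4 activity via coupled glutathione reductase (100 nM). Enzyme 200 nM was pre-exposed to compound 30 min; 0.5 mM cumene hydroperoxide and 1 mM GSH served as substrates.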
Chain of Phospholipid hydroperoxide glutathione peroxidase GPX4 (Homo sapiens) (P36969 whole entry, looked up): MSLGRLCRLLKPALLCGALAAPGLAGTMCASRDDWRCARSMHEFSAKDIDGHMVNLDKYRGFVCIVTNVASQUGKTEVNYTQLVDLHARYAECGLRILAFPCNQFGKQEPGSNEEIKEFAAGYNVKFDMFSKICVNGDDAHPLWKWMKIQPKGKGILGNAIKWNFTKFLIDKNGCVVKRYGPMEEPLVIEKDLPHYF

Test [16] has as its target Alpha-galactosidase (Coffea arabica) (UniProt Q42656). Nature of the test: Counterscreen for Glucocerebrosidase Inhibitors: qHTS Assay for Coffee Bean alpha-Galactosidase at pH 4.5 (AID 957; active means well fitted curve in the direction sought with a large enough effect; an effect the other way counts as inactive or inconclusive;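 further: plate controls were enzyme alone for no effect and no enzyme for full effect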). The gist of the method:
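Coffee bean enzyme (2 nM) with 80 uM 4-methylumbelliferyl alpha-D-galactopyranoside in 50 mM citric acid, 0.005% Tween-20, pH 4.5, 20 min at room temperature; compounds 0.7 nM–77 uM. Stopped at pH 10, fluorescence 365/440 nm; AC50 from Hill fits.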

Test [17] has the same target. As to the kind of experiment: Counterscreen for Glucocerebrosidase Inhibitors: qHTS Assay for Coffee Bean alpha-Galactosidase at pH 5.9 (AID 998; active means well fitted curve in the direction sought with a large enough effect; an effect the other way counts as inactive or inconclusive;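 further: plate controls were uninhibited enzyme for no effect and no-enzyme basal signal for full effect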). The gist of the method:
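Compounds were titrated from 0.7 nM to 77 uM against green coffee bean alpha-galactosidase (2 nM) using 80 uM fluorogenic 4-methylumbelliferyl substrate. After 20 min at room temperature, reactions were stopped at pH 10 and read by fluorescence.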

Test [18] in a line: Validation screen for inhibitors of Lassa infection (AID 463096). Further: on the % scale 0 is the no-effect control and ±100 the full control effect.
Setting [19] is: activity change, negative = inhibition: at 57.1 µM (top of the series) unless noted, outcome: at 57.1 µM (top of the series) unless noted.

Results filed as inconclusive are left out. Active and inactive are the calls of the source. Unless noted, the call rests on the fitted dose curve.

Chain of Glutathione peroxidase 1 (Homo sapiens) (P07203 whole entry, looked up): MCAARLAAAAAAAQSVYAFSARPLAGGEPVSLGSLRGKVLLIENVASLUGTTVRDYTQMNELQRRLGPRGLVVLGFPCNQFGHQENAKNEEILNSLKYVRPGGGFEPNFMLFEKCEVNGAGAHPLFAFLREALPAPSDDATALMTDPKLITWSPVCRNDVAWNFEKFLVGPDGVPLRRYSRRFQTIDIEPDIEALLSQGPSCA
Chain of Peroxisome proliferator-activated receptor delta (Homo sapiens) (Q03181 whole entry, looked up): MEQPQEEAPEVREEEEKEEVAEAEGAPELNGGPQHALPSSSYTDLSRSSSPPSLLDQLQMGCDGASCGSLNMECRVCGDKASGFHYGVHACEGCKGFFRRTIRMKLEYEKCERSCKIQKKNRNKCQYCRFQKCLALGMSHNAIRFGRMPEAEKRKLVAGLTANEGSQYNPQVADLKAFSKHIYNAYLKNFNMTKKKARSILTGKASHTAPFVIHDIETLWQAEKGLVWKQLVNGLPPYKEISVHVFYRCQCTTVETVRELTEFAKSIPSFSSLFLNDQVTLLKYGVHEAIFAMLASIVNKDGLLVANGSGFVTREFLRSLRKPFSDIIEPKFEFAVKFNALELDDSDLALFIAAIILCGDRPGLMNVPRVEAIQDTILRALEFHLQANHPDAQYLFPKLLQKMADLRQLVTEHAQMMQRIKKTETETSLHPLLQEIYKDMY
Chain of Alpha-galactosidase (Coffea arabica) (Q42656 whole entry, looked up): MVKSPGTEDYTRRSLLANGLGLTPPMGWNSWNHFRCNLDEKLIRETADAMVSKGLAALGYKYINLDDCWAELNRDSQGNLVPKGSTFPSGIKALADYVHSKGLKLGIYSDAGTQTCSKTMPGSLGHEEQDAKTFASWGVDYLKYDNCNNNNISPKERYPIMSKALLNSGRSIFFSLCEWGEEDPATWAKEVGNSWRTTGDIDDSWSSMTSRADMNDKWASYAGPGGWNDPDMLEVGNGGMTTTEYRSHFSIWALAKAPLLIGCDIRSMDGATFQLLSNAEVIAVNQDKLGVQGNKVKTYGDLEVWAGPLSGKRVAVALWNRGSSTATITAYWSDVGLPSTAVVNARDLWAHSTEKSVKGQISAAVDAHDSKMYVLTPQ
Chain of Cytochrome P450 2C19 (Homo sapiens) (P33261 whole entry, looked up): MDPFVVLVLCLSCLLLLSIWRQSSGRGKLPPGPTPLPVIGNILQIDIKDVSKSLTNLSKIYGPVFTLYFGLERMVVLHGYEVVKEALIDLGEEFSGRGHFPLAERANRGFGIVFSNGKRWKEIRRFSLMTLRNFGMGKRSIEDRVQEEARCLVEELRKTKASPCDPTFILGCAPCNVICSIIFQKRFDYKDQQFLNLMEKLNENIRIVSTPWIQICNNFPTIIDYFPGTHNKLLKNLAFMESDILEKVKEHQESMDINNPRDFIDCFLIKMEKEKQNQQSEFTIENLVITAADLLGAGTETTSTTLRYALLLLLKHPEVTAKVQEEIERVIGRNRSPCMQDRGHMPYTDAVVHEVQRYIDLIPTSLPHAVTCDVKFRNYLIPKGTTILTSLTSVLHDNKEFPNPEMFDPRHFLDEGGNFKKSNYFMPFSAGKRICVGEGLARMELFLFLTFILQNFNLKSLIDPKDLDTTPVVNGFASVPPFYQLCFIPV
Chain of Cytochrome P450 2C9 (Homo sapiens) (P11712 whole entry, looked up): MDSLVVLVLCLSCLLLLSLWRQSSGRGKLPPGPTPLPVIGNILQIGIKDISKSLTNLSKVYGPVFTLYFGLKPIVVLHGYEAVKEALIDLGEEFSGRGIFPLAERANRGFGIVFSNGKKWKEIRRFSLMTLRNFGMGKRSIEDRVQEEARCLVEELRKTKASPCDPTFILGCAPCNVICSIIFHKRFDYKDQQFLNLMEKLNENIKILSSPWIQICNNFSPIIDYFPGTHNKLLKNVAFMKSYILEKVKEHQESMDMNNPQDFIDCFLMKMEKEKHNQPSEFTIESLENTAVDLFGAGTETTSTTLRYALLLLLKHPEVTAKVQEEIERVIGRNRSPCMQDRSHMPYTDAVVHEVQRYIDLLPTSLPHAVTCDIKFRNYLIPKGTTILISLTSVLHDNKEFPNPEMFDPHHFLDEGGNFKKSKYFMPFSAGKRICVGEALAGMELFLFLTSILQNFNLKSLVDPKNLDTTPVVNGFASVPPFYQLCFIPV

As for `CCOC(=O)c1c[nH]c2cc(OCC(C)C)c(OCC(C)C)cc2c1=O`, the Potency entry in test [1], in test [2] and in [3] was “inactive” in each case. Moreover, the activity change, negative = inhibition in [4] (setting [19]) was -18.7%.

In the case of `CCCCC/C=C/C/C=C/CCCCCCCC(=O)O`, the Potency entry in test [1], in test [2], in test [5] and in test [6] was “inactive” throughout. The activity change, negative = inhibition in test [4] (setting [19]) is -0.957%.

Regarding `Cc1oc(-c2ccccc2)nc1CCOc1ccc(CC2C(=O)NOC2=O)cc1` (centres undefined), the Potency entry in [1], in test [2] and in [5] was “inactive” in each case. For the same molecule, the activity change, negative = inhibition in test [4] (setting [19]) is -23.4%.

Take `O=c1ccc2ccc(OCCCCN3CCN(c4cccc5sccc45)CC3)cc2[nH]1`: the Potency entry in test [1], in test [5] and in test [7] was “inactive” each time.

As for `C[C@H]1CNCCCN1S(=O)(=O)c1cccc2cncc(F)c12`, the Potency entry in test [1], in test [2] and in test [5] was “inactive” in each case. Also, the activity change, negative = inhibition in test [4] (at 27.1 µM (top of the series)) is -27.6%; in [4] (at 57.1 µM (top of the series)) it was -12.6%.

Regarding `c1ccc2ccccc2c1`, the molecule was called inactive in test [8]. The Potency result in test [1], in test [2], in test [5] and in [4] (setting [19]) was “inactive” in each case.

As to `COc1cc(C[C@@H]2NCCc3cc(O)c(O)cc32)cc(OC)c1OC`, the Potency entry in test [1], in test [2] and in test [5] was “inactive” each time. Besides, in [4] (setting [19]), the activity change, negative = inhibition is -18.7%.

As for `COC(=O)C1=C(C#N)NC(C)=C(C(=O)OC(C)C)C1c1cccc([N+](=O)[O-])c1` (centres undefined), the Potency result in [1] and in [5] was “inactive” throughout.

Turning to `CO/N=C(/C(=O)N[C@@H]1C(=O)N2C(C(=O)OC(C)OC(C)=O)=C(COC(N)=O)CS[C@H]12)c1ccco1` (some centres undefined), the Potency result in test [1], in test [2] and in [5] was “inactive” in each case. The activity change, negative = inhibition in [4] (setting [19]) is -14.5%.

Regarding `CC1CCCC(O)CCCCCc2cc(O)cc(O)c2C(=O)O1` (centres undefined), the Potency result in test [1] and in test [5] was “inactive” each time.

In the case of `Cc1c(O)c(=O)ccn1C`, the activity change, negative = inhibition in test [9] was 39.1% [at 11.4 µM] (inactive); in test [4] (setting [19]), -14.9% [at 114 µM]. The activity, negative = inhibition in [10] is 86.4% [at 11.4 µM] (inactive). The Potency result in test [1], in test [2] and in test [5] was “inactive” in each case.

Take `CCCC(CCC)C(=O)OC1C[C@H]2CC[C@@H](C1)[N+]2(C)C` (some centres undefined): in [11], the Potency is 10 µM (active). Besides, the Potency result in test [1], in [2], in test [5] and in [3] was “inactive” throughout.

`O=S(=O)(O)c1ccc2c(N=Nc3ccc(S(=O)(=O)O)c4ccccc34)c(O)c(S(=O)(=O)O)cc2c1`: the Potency result in [1], in test [2] and in [3] was “inactive” each time. Moreover, the activity change, negative = inhibition in test [4] (setting [19]) is -21.2%.

For `CCOC(=O)N[C@@H]1CC[C@@H]2[C@@H](C1)C[C@H]1C(=O)O[C@H](C)C1[C@H]2/C=C/c1ccc(-c2cccc(F)c2)cn1` (some centres undefined), the Potency result in test [1], in test [5], in test [7] and in test [3] was “inactive” in each case. The Potency in test [12] was 7.64 µM (active).

For the molecule `CCCCCCCCCC(=O)OC1CC[C@H]2[C@@H]3CCC4=CC(=O)CC[C@@H]4[C@H]3CC[C@]12C` (some centres undefined), the Potency result in test [1], in test [2] and in test [5] was “inactive” each time. Also, the activity change, negative = inhibition in test [4] (setting [19]) stood at 0.678%.

`CCCCC[C@@H](O)CC[C@H]1[C@@H]2Cc3cccc(OCC(=O)O)c3C[C@@H]2C[C@@H]1O`: the Potency result in test [1], in [2] and in test [5] was “inactive” in each case. Also, in test [4] (setting [19]), the activity change, negative = inhibition was -4.98%.

On to `C=C[C@]1(C)C[C@@H](OC(=O)CSC2C[C@H]3CC[C@@H](C2)N3C)C2(C)[C@H](C)CCC3(CCC(=O)[C@H]32)[C@@H](C)[C@@H]1O` (some centres undefined), for which the Potency entry in test [1] and in test [5] was “inactive” in each case.

Regarding `CN(C)CCC=C1c2ccccc2C(C)(C)c2ccccc21`, the Potency result in [1], in test [5], in test [7] and in test [3] was “inactive” throughout. Moreover, in [13], the Potency is 10 µM (active).

With `Cc1cc(C#N)cc(C)c1Oc1nc(Nc2ccc(C#N)cc2)nc(N)c1Br`, the Potency result in [1] and in test [5] was “inactive” in each case.

On to `C[N+]1(CC2CC2)CC[C@]23c4c5ccc(O)c4O[C@H]2C(=O)CC[C@@]3(O)[C@H]1C5` (some centres undefined), for which the Potency result in test [1], in test [2], in [5], in [3], in test [14] and in test [15] was “inactive” throughout.

For the molecule `C[C@H]1CC[C@@H]2[C@@H](C)[C@H]3[C@H](C[C@H]4[C@@H]5CC=C6C[C@@H](O[C@@H]7O[C@H](CO)[C@H](O)[C@H](O[C@@H]8O[C@H](CO)[C@@H](O)[C@H](O)[C@H]8O)[C@H]7O[C@@H]7O[C@@H](C)[C@H](O)[C@@H](O)[C@H]7O)CC[C@]6(C)[C@H]5CC[C@]34C)N2C1`, the Potency result in [1] and in test [2] was “inactive” throughout. Further, the Potency in test [4] (setting [19]) was 20 µM (active).

For the molecule `CC[N+](C)(C)Cc1ccccc1Br`, the result in [16] and in test [17] was inactive. Besides, the Potency entry in [18], in test [1], in test [2] and in test [3] was “inactive” throughout.

With `Cc1nn(C)c2c1C(c1ccccc1F)=NCC(=O)N2C`, the Potency result in test [1], in test [5], in [3] and in test [15] was “inactive” throughout. The Potency in [2] was 22.4 µM (active).

As for `CC(C)CC(NC(=O)CNC(=O)C(Cc1ccc(O)cc1)NC(=O)C(CO)NC(=O)C(Cc1c[nH]c2ccccc12)NC(=O)C(Cc1cnc[nH]1)NC(=O)C1CCC(=O)N1)C(=O)NC(CCCN=C(N)N)C(=O)N1CCCC1C(=O)NCC(N)=O` (centres undefined), the Potency entry in test [1], in [2] and in test [5] was “inactive” in each case. Besides, the activity change, negative = inhibition in test [4] (setting [19]) was -25.2%.
